Laboratory results taken from PubChem BioAssay AID1159580 (chemical genetic matrix, 2015).
About 2,000 (36%) of roughly 5,500 compounds were called active. About 18% were inconclusive and are not listed. Rule as the data show it: active = normalized growth mostly below about 0.91 (no sharp cut-off); inconclusive = no clear call, values can overlap the other calls; inactive = mostly above about 0.92. This is one part of the list.

Assay: chemical genetic growth profiling, strain panel (AID 1159580);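 also: tested at 20 µM; growth read once vehicle control cultures reached saturation at 30 °C; 1 = growth at the plate median or of vehicle wells; lower values mean less growth of the strain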
Details: growth OD

Measured: normalized growth

C=C1C2CC[C@H]3[C@]4(C)C[C@H](OC5OC(CO)C(OS(=O)(=O)O)C(OS(=O)(=O)O)C5OC(=O)CC(C)C)C[C@@H](C(=O)O)[C@H]4CC[C@]3(C2)[C@H]1O (some centres undefined)
inactive: S. cerevisiae deletion strains, locus YJR043C, strain POL32, stronger effect = lower value 1 | S. cerevisiae deletion strains, locus YJR075W, strain HOC1, stronger effect = lower value 1.01 | S. cerevisiae deletion strains, locus YKL009W, strain mrt4, stronger effect = lower value 0.984 | S. cerevisiae deletion strains, locus YKL068W, stronger effect = lower value 0.981 | S. cerevisiae deletion strains, locus YKL085W, strain MDH1 (second series), stronger effect = lower value 0.97 | S. cerevisiae deletion strains, locus YKL085W, strain MDH1, stronger effect = lower value 0.97 | S. cerevisiae deletion strains, locus YKL160W, strain elf1, stronger effect = lower value 0.984 | S. cerevisiae deletion strains, locus YKL190W, strain CNB1, stronger effect = lower value 1.01 | S. cerevisiae deletion strains, locus YKR001C, strain vps1, stronger effect = lower value 0.976 | S. cerevisiae deletion strains, locus YKR026C, strain gcn3, stronger effect = lower value 1.01 | S. cerevisiae deletion strains, locus YKR091W, strain srl3, stronger effect = lower value 1.01 | S. cerevisiae deletion strains, locus YLL001W, strain dnm1, stronger effect = lower value 1.03 | S. cerevisiae deletion strains, locus YLL026W, stronger effect = lower value 1.01 | S. cerevisiae deletion strains, locus YLL041C, strain sdh2, stronger effect = lower value 1.01 | S. cerevisiae deletion strains, locus YLR027C, strain aat2, stronger effect = lower value 1.01 | S. cerevisiae deletion strains, locus YLR039C, strain RIC1, stronger effect = lower value 0.99 | S. cerevisiae deletion strains, locus YLR058C, strain SHM2, stronger effect = lower value 1.01 | S. cerevisiae deletion strains, locus YLR102C, strain apc9, stronger effect = lower value 0.983 | S. cerevisiae deletion strains, locus YLR221C, strain rsa3, stronger effect = lower value 0.995 | S. cerevisiae deletion strains, locus YLR258W, strain gsy2, stronger effect = lower value 1.02 | S. cerevisiae deletion strains, locus YLR262C, strain YPT6 (second series), stronger effect = lower value 1.01 | S. cerevisiae deletion strains, locus YLR262C, strain YPT6, stronger effect = lower value 0.994 | S. cerevisiae deletion strains, locus YLR268W, strain sec22, stronger effect = lower value 0.987 | S. cerevisiae deletion strains, locus YLR320W, strain mms22, stronger effect = lower value 1.01 | S. cerevisiae deletion strains, locus YLR330W, strain CHS5, stronger effect = lower value 1.01 | S. cerevisiae deletion strains, locus YLR342W, strain FKS1 (second series), stronger effect = lower value 1.01 | S. cerevisiae deletion strains, locus YLR342W, strain FKS1, stronger effect = lower value 1.01 | S. cerevisiae deletion strains, locus YLR357W, strain rsc2, stronger effect = lower value 0.986 | S. cerevisiae deletion strains, locus YLR370C, strain arc18, stronger effect = lower value 1 | S. cerevisiae deletion strains, locus YLR371W, strain rom2, stronger effect = lower value 0.987 | S. cerevisiae deletion strains, locus YLR384C, strain iki3, stronger effect = lower value 0.991 | S. cerevisiae deletion strains, locus YLR418C, strain cdc73, stronger effect = lower value 1 | S. cerevisiae deletion strains, locus YML016C, strain PPZ1, stronger effect = lower value 1.01 | S. cerevisiae deletion strains, locus YML032C, strain rad52, stronger effect = lower value 0.984 | S. cerevisiae deletion strains, locus YML120C, strain ndi1, stronger effect = lower value 1.01 | S. cerevisiae deletion strains, locus YML124C, strain tub3, stronger effect = lower value 0.987 | S. cerevisiae deletion strains, locus YMR058W, strain fet3, stronger effect = lower value 1.01 | S. cerevisiae deletion strains, locus YMR078C, strain ctf18, stronger effect = lower value 0.982 | S. cerevisiae deletion strains, locus YMR125W, strain sto1, stronger effect = lower value 1.02 | S. cerevisiae deletion strains, locus YMR129W, stronger effect = lower value 0.992 | S. cerevisiae deletion strains, locus YMR205C, strain PFK2, stronger effect = lower value 1.03 | S. cerevisiae deletion strains, locus YMR223W, strain ubp8, stronger effect = lower value 0.977 | S. cerevisiae deletion strains, locus YMR231W, strain pep5, stronger effect = lower value 1.01 | S. cerevisiae deletion strains, locus YMR263W, strain SAP30, stronger effect = lower value 1.02 | S. cerevisiae deletion strains, locus YMR307W, strain GAS1, stronger effect = lower value 1.05 | S. cerevisiae deletion strains, locus YNL067W, strain RPL9B, stronger effect = lower value 1.02 | S. cerevisiae deletion strains, locus YNL071W, strain lat1, stronger effect = lower value 1.01 | S. cerevisiae deletion strains, locus YNL128W, strain TEP1, stronger effect = lower value 1.02 | S. cerevisiae deletion strains, locus YNL153C, strain GIM3, stronger effect = lower value 1.03 | S. cerevisiae deletion strains, locus YNL209W, strain ssb2, stronger effect = lower value 1 | S. cerevisiae deletion strains, locus YNL233W, strain BNI4, stronger effect = lower value 1.02 | S. cerevisiae deletion strains, locus YNL248C, strain rpa49, stronger effect = lower value 0.974 | S. cerevisiae deletion strains, locus YNL250W, strain rad50, stronger effect = lower value 0.972 | S. cerevisiae deletion strains, locus YNL271C, strain bni1, stronger effect = lower value 0.972 | S. cerevisiae deletion strains, locus YNL298W, strain CLA4, stronger effect = lower value 0.977 | S. cerevisiae deletion strains, locus YNL307C, strain MCK1, stronger effect = lower value 0.986 | S. cerevisiae deletion strains, locus YNL322C, strain KRE1 (second series), stronger effect = lower value 1 | S. cerevisiae deletion strains, locus YNL322C, strain KRE1, stronger effect = lower value 1.01 | S. cerevisiae deletion strains, locus YNR049C, strain mso1, stronger effect = lower value 1.01 | S. cerevisiae deletion strains, locus YNR052C, strain pop2, stronger effect = lower value 0.97 | S. cerevisiae deletion strains, locus YOL006C, strain TOP1, stronger effect = lower value 1.07 | S. cerevisiae deletion strains, locus YOL012C, strain htz1 0.954 | S. cerevisiae deletion strains, locus YOL147C, strain pex11, stronger effect = lower value 0.992 | S. cerevisiae deletion strains, locus YOR001W, strain rrp6, stronger effect = lower value 0.992 | S. cerevisiae deletion strains, locus YOR061W, strain CKA2, stronger effect = lower value 1.01 | S. cerevisiae deletion strains, locus YOR069W, strain VPS5, stronger effect = lower value 1.01 | S. cerevisiae deletion strains, locus YOR070C, strain gyp1, stronger effect = lower value 1 | S. cerevisiae deletion strains, locus YOR080W, strain dia2, stronger effect = lower value 1.02 | S. cerevisiae deletion strains, locus YOR083W, strain WHI5, stronger effect = lower value 0.976 | S. cerevisiae deletion strains, locus YOR106W, strain vam3, stronger effect = lower value 0.991 | S. cerevisiae deletion strains, locus YOR136W, strain idh2, stronger effect = lower value 0.988 | S. cerevisiae deletion strains, locus YOR144C, strain elg1, stronger effect = lower value 0.99 | S. cerevisiae deletion strains, locus YOR184W, strain ser1, stronger effect = lower value 0.958 | S. cerevisiae deletion strains, locus YOR265W, strain rbl2, stronger effect = lower value 1.01 | S. cerevisiae deletion strains, locus YOR270C, strain vph1, stronger effect = lower value 1.01 | S. cerevisiae deletion strains, locus YOR290C, strain snf2, stronger effect = lower value 0.986 | S. cerevisiae deletion strains, locus YOR316C, strain cot1, stronger effect = lower value 0.991 | S. cerevisiae deletion strains, locus YPL051W, strain arl3, stronger effect = lower value 0.995 | S. cerevisiae deletion strains, locus YPL055C, strain LGE1, stronger effect = lower value 1.05 | S. cerevisiae deletion strains, locus YPL078C, strain atp4, stronger effect = lower value 0.993 | S. cerevisiae deletion strains, locus YPL106C, strain sse1, stronger effect = lower value 1.01 | S. cerevisiae deletion strains, locus YPL240C, strain hsp82, stronger effect = lower value 1.01 | S. cerevisiae deletion strains, locus YPL241C, strain CIN2, stronger effect = lower value 1.02 | S. cerevisiae deletion strains, locus YPR119W, strain clb2, stronger effect = lower value 0.986 | S. cerevisiae deletion strains, locus YPR141C, strain kar3, stronger effect = lower value 0.969 | S. cerevisiae deletion strains, locus YPR163C, strain tif3, stronger effect = lower value 0.992 | S. cerevisiae deletion strains, locus YPR167C, strain met16, stronger effect = lower value 0.985 | S. cerevisiae deletion strains, strain wtn01, stronger effect = lower value 0.98 | S. cerevisiae strains, strain wild type, stronger effect = lower value 1.01
